Measurements published in paper PMC4336329 (PLoS ONE, 2015).
Among all 310,000 compounds or so, about 14,000 (4.5%) showed an effect of 50% or more. Effects have a minus sign here. Only a selection was taken, and strong results are over-represented in it overall.

Target: human ether-à-go-go-related gene (hERG) potassium channel (human, UniProt Q12809)
Assay: primary screen, population patch clamp on CHO cells stably expressing hERG; higher = less effect of the substance
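Further: peak tail current of the secondary pulse compared with the same well before compound.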

Chain of human ether-à-go-go-related gene (hERG) potassium channel (Q12809 whole entry, looked up): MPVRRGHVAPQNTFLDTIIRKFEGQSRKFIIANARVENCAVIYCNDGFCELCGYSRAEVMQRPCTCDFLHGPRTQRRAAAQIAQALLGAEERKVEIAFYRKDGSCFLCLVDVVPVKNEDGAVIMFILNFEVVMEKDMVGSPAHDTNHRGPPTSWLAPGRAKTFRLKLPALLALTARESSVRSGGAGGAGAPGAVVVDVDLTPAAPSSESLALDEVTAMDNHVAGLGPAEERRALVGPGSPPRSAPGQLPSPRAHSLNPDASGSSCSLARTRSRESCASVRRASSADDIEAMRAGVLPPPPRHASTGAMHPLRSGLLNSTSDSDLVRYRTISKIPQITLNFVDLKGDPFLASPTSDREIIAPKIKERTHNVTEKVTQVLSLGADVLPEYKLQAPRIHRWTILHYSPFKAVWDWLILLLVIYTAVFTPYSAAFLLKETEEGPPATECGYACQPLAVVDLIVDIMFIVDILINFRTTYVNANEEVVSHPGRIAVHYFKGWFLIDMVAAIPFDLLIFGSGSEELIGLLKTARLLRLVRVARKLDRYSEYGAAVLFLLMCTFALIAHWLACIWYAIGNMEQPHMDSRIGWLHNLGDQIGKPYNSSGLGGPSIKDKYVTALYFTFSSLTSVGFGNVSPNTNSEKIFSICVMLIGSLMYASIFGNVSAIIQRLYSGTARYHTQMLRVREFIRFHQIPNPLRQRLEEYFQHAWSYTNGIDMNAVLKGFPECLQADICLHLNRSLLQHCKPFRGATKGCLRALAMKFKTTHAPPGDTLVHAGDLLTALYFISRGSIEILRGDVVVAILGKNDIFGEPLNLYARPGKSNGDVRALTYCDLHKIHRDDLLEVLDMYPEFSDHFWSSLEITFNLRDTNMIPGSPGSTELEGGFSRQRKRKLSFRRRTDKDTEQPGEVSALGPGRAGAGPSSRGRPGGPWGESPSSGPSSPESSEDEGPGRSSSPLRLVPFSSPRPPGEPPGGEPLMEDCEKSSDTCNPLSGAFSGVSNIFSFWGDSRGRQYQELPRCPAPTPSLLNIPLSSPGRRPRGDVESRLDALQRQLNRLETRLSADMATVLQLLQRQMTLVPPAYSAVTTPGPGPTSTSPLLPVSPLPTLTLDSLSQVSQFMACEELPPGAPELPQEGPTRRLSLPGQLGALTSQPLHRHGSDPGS

| SMILES | hERG current change (%, negative = inhibition) at 10uM [%] |
| --- | --- |
| CCOC(=O)C1(CCc2ccccc2)CCN(C(=O)CCn2cncn2)CC1 | -63.2 |
| CCOc1ccc(C(=O)Nc2ccccc2N2CCCC2)cc1 | -22.8 |
| Cc1ccccc1CNC(=O)/C=C\C(=O)O | 3.23 |
| Cc1ccc(Nc2nc(N)c([N+](=O)[O-])c(N3CCOCC3)n2)cc1C | -13.9 |
| Cc1cccc(S(=O)(=O)Nc2ccc(-n3c(C)nc4ccccc4c3=O)cc2)c1 | -55.9 |
| O=C(c1cccc(Cl)c1)N1CCC(N2CCC(C(=O)N3CCCC3)CC2)CC1 | -49.1 |
| CCOc1ccc(-c2c(C(=O)N/N=C/c3sccc3C)nnn2-c2nonc2N)cc1 | 19.7 |
| Cc1cccc(N(CC(=O)NCC2CCCO2)C(=O)CCC(=O)Nc2nccs2)c1 (stereo not drawn) | 12.9 |
| COC(=O)c1c(C)n(-c2ccc(C)cc2)c2ccc(O)cc12 | -3.54 |
| Cc1cccc(NC(=O)COc2coc(CN3CCc4ccccc4C3)cc2=O)c1 | -8.19 |
| O=C(CSc1nc2ccccc2c(=O)n1CCCC(=O)N1CCCC1)NCc1ccco1 | -62.4 |
| COC(=O)C1=C(c2ccccc2)C[C@@H]2CC[C@H]1N2C(=O)NCCCOC(C)C | 0.331 |
| Cc1ccc(NC(=O)C2CSC3(C)CCC(=O)N23)cc1S(=O)(=O)N1CCCCCC1 (stereo not drawn) | -55.4 |
| COc1cc(/C=C(/NC(=O)c2ccccc2)C(=O)Nc2cccc(O)c2)c([N+](=O)[O-])cc1OC | 0.394 |
| Nc1c(C(=O)NCc2ccccc2)c2nc3ccccc3nc2n1-c1ccc2c(c1)OCO2 | 5.58 |
| NS(=O)(=O)c1cccnc1Nc1c(Cl)cccc1Cl | 10.6 |
| CC(CN1CCCCC1)OC(=O)c1ccc(Cl)cc1.Cl (stereo not drawn) | -36.4 |
| O=C(CCO)c1ccc(O)cc1 | 10.6 |
| CCOC(=O)c1cc2c(=O)n3ccccc3nc2n(CCOC)c1=NC(=O)C(C)(C)C | -4.45 |

| SMILES | hERG current change (%, negative = inhibition) at 10uM [%] |
| --- | --- |
| O=C(Nc1nccs1)c1ccc(COc2ccc(F)cc2)o1 | 8.63 |
| CC(=O)Nc1cccc(/C(C)=N/NC(=O)c2cc(-c3ccncc3)nc3ccccc23)c1 | -6.95 |
| Cc1occc1C(=O)NNC(=O)c1nn(C)c(=O)c2ccccc12 | 8.46 |
| Cc1ccc(S(=O)(=O)N2CCN(C(=O)CCC(=O)N3CCc4ccccc43)CC2)cc1 | -62.2 |
| CC1(C)Cc2cccc(OCC(=O)NCc3ccccc3F)c2O1 | -5.79 |
| COc1ccccc1C1=NCc2nnc(C)n2-c2ccc(Cl)cc21 | 3.01 |
| Cc1ccc(C)c(OCC(=O)N(Cc2nnc(-c3ccccc3Cl)o2)C2CC2)c1 | -20.9 |
| COc1ccccc1OCCCCN1CCC(C)CC1 | -16 |
| Cc1ccc(NC(=O)C2(c3ccccc3)CCOCC2)cc1 | 9.1 |
| CCc1cccc(CC)c1NC(=O)c1cccc(S(=O)(=O)N2CCN(C)CC2)c1 | -4.14 |
| CC(C)(C)NC(=O)C(c1ccc(O)cc1)N(C(=O)CCC(=O)Nc1nccs1)c1cccc(F)c1 (stereo not drawn) | 16.8 |
| COc1cccc(COc2ccc(N(C)S(=O)(=O)c3ccccc3)cc2)c1 | 3.08 |
| CC(=O)Nc1ccc(Nc2cc(C)c3ccccc3n2)cc1 | -27.4 |
| CN(C)CCCN(Cc1cc2cc3c(cc2[nH]c1=O)OCO3)C(=S)NCc1ccco1 | -19.2 |
| COC(=O)c1ccc(C(c2c(N)n(Cc3ccccc3)c(=O)n(C)c2=O)N2CCOCC2)cc1 (stereo not drawn) | -57.9 |
| CCOC(=O)c1cnc(-n2nc(C)cc2C)nc1NCCO | 10.5 |
| CCOC(=O)C1CCN(C(=O)COc2ccc(Cl)cc2C)CC1 | -46.1 |
| CCCC(OC(=O)CC1Sc2ccccc2NC1=O)C(=O)NCc1ccco1 (stereo not drawn) | -13.8 |
| Nc1c2c(nc3sc4c(c13)CCCC4)CCCC2 | -70.4 |

| SMILES | hERG current change (%, negative = inhibition) at 10uM [%] |
| --- | --- |
| CCNc1ccc(C(=O)OCC)cc1NC(=O)c1cc(S(=O)(=O)N2CCOCC2)ccc1C | -10.9 |
| CCn1c(C)nnc1SCC(=O)Nc1ccc(C(C)=O)cc1 | 11.5 |
| CCOC(=O)C1(Cc2ccccc2)CCN(Cc2ccon2)CC1 | 0.71 |
| CCc1sc(-c2c(C#N)c(N)nc3c2CCCCCC3)cc1[N+](=O)[O-] | 14 |
| COc1ccc(-c2noc(CCC(=O)NCCCN3CCN(c4ccccc4F)CC3)n2)cc1 | -61 |
| CCC(CC)C(=O)N1CC(=O)Nc2ccc(F)cc2C1c1ccccc1 (stereo not drawn) | -11.4 |
| COc1ccc(NS(=O)(=O)c2cccc(C(=O)NNC(=O)c3ccccc3OC)c2)cc1 | -16.4 |
| CC(C)CNC(=O)COC(=O)/C=C/c1ccccc1[N+](=O)[O-] | 5.61 |
| Cc1csc(NC(=O)CCc2c(C)nc3cc(-c4cccc(F)c4)nn3c2C)n1 | -17.3 |
| CN1CCN(c2ccccc2NC(=O)Cc2ccc(Cl)cc2)CC1 | -73.4 |
| CC12CCC(=O)N1C(C(=O)Nc1ccc(S(=O)(=O)N3CCCCC3)cc1)CS2 (stereo not drawn) | -5.09 |
| CCCCCCC(O)(CCN1CCCCC1)c1ccccc1.Cl (stereo not drawn) | -70.3 |
| CNC(=O)c1c(NC(=O)c2ccc(S(=O)(=O)N3CCCC3)cc2)sc2c1CCN(C(C)C)C2 | 2.7 |
| CN1CCN(C(=O)c2ccccc2NC(=O)CCN2C(=O)c3ccccc3C2=O)CC1 | -3.71 |
| O=C(Cn1c(-c2ccccc2)noc1=O)Nc1ccc(N2CCCCCC2)cc1 | 6.95 |
| COc1ccc2occ(C(=O)c3coc4ccc(O)c(CN(C)C)c34)c2c1.Cl | -72.1 |
| O=C(C[n+]1ccc(-c2nnc3n2CCC3)cc1)c1ccc(Cl)c(Cl)c1.[Br-] | -14 |
| O=C(Cn1nnc(-c2ccccc2)n1)NNC(=O)c1cccc([N+](=O)[O-])c1 | 26.3 |
| Cc1cc(NC(=O)CSc2nc3c(cc2C#N)CCC3)no1 | 26.7 |
